Data: PubChem BioAssay (EPA / NIEHS)
The source made the active and inactive calls. How the source made its calls: active means hit-call score of the fitted dose curve at least 0.9, where 1 is the maximum; inactive means score below 0.9.

experiment: ATG_EGR_CIS: Attagene CIS-FACTORIAL HepG2 Assay for human Early Growth Response 1 (EGR1) (AID 2282938); settings: HepG2 Attagene CIS-FACTORIAL EGR reporter mRNA; actives raise or lower the signal
Description: ATG_CIS is a cell-based, multiplexed-readout assay that uses HepG2, a human liver cell line, with measurements taken at 24 hours after chemical dosing in a 24-well plate.ATG_EGR_CIS is one of 52 assay component(s) measured or calculated from the ATG_CIS assay. It is designed to make measurements of mRNA induction, a form of inducible reporter, as detected with fluorescence intensity signals by Reverse transcription polymerase chain reaction (RT-PCR) and Capillary electrophoresis technology.Data from the assay component ATG_EGR_CIS was analyzed into 1 assay endpoint. This assay endpoint, ATG_EGR_CIS, was analyzed with bidirectional fitting relative to DMSO as the negative control and baseline of activity. Using a type of inducible reporter, measures of mRNA for gain or loss-of-signal activity can be used to understand the reporter gene at the transcription factor-level as they relate to the gene EGR1. Furthermore, this assay endpoint can be referred to as a primary readout, because this assay has produced multiple assay endpoints where this one serves a reporter gene function. To generalize the intended target to other relatable targets, this assay endpoint is annotated to the dna binding intended target family, where the subfamily is zinc finger.
Human liver HepG2 cells are transiently transfected with multiple reporter transcription units (MRTUs) in 6-well plates using FuGene 6 reagent (Roche; 3 ml FuGene/1 mg DNA). The MRTU constructs are regulated by a cis-regulating element (promoter). […] A major difference between the CIS and TRANS system is that in CIS activities of endogenous TFs are measured, whereas the TRANS assay evaluates changes in activities of exogenous, chimeric NR-Gal4 proteins. […] At the end of 24 hour incubation, total RNA was isolated using TriZol reagent (Invitrogen). The isolated RNA is then reverse-transcribed using oligo(dT) primer and Mo-MLV reverse transcriptase (Invitrogen) with DNAse I (Ambion) treatment for 30 min. The one-tenth of the produced cDNA was amplified by PCR using Taq DNA polymerase (Invitrogen) and two reporter sequence-specific primers. The PCR products were fluorescently labeled by primer extension with 6-arboxyfluorescein (6-FAM) 5'-labeled reporter sequence-specific primer (2 min at 95 C, 20 s at 68 C and 10 min at 72 C) and these products were digested with 5U of HpaI (New England Biolabs) for 2h at 37 C. The fragments were purified using Qiaquick PCR columns (Qiagen), analyzed on an ABI 3130xL genetic analyzer (Applied Biosystems) with peak positions identified by using a set of X-rhodamine (ROX)-labeled MapMarker1000 molecular weight standards (BioVentures). The raw capillary electrophoresis data was processed using Attagraph software (Attagene).

Compound	outcome	AC50
CC(C)(C)C(=O)C(Oc1ccc(Cl)cc1)n1cncn1 (stereo not given)	inactive	
CCOP(=S)(OCC)Oc1nc(Cl)n(C(C)C)n1	inactive	
CC(C)N1C(=O)c2ccccc2NS1(=O)=O	inactive	
O=P(O)(O)CCCl	inactive	
N#Cc1c[nH]cc1-c1cccc2c1OC(F)(F)O2	inactive	
COP(=O)(OC)O/C(C)=C/C(=O)N(C)C	inactive	
Cc1c(COC(=O)[C@@H]2[C@H](/C=C(\Cl)C(F)(F)F)C2(C)C)cccc1-c1ccccc1	inactive	
CC1(C)CON(Cc2ccccc2Cl)C1=O	inactive	
COc1cc(OC)nc(NC(=O)NS(=O)(=O)c2ncccc2OCC(F)(F)F)n1	inactive	
CC(C)Nc1nc(Cl)nc(NC(C)C)n1	inactive	
C=C(C)CN(CC)c1c([N+](=O)[O-])cc(C(F)(F)F)cc1[N+](=O)[O-]	inactive	
CCOC(=O)C(C)OC(=O)c1cc(Oc2ccc(C(F)(F)F)cc2Cl)ccc1[N+](=O)[O-] (stereo not given)	inactive	
CC(C)NC(=O)N1CC(=O)N(c2cc(Cl)cc(Cl)c2)C1=O	inactive	
CC1(C)C(C(=O)OC(C#N)c2cccc(Oc3ccccc3)c2)C1(C)C (stereo not given)	inactive	
CCCCOCN(C(=O)CCl)c1c(CC)cccc1CC	inactive	
CC(C)Oc1cccc(NC(=O)c2ccccc2C(F)(F)F)c1	inactive	
N#CN=C1SCCN1Cc1ccc(Cl)nc1	inactive	
CCNC(=O)NC(=O)C(C#N)=NOC	inactive	
Cc1nc(N(C)C)nc(OC(=O)N(C)C)c1C	inactive	
CO/N=C(/C1=NOCCO1)c1ccccc1Oc1ncnc(Oc2ccccc2Cl)c1F		2.61 µM (active)

Compound	outcome	AC50
CCN(CC)c1nc(C)cc(OP(=S)(OC)OC)n1		50 µM (active)
CNC(=O)N(C)c1nnc(C(C)(C)C)s1	inactive	
CCCCC(C#N)(Cn1cncn1)c1ccc(Cl)cc1 (stereo not given)	inactive	
COc1ccc(-c2ccccc2)cc1NNC(=O)OC(C)C	inactive	
CCN(CC)C(=O)C(C)Oc1cccc2ccccc12 (stereo not given)	inactive	
CS(=O)(=O)c1cc(C(F)(F)F)ccc1C(=O)c1cnoc1C1CC1	inactive	
CSC(=O)c1c(C(F)F)nc(C(F)(F)F)c(C(=O)SC)c1CC(C)C	inactive	
COC(=O)NS(=O)(=O)c1ccc(N)cc1	inactive	
Clc1cccc(C(Cl)(Cl)Cl)n1	inactive	
COCc1cnc(C2=NC(C)(C(C)C)C(=O)N2)c(C(=O)O)c1 (stereo not given)	inactive	
COCC(C)N(C(=O)CCl)c1c(C)csc1C (stereo not given)	inactive	
CN/C(=N\[N+](=O)[O-])NCc1cnc(Cl)s1	inactive	
CC1(C)C(C=C(Cl)Cl)C1C(=O)OC(C#N)c1cccc(Oc2ccccc2)c1 (stereo not given)	inactive	
Nc1cnn(-c2ccccc2)c(=O)c1Cl	inactive	
COP(=S)(OC)Oc1ccc([N+](=O)[O-])c(C)c1		28.9 µM (active)
CC1(C)CCC(=Cc2ccc(Cl)cc2)C1(O)Cn1cncn1 (stereo not given)	inactive	
Clc1nc(Cl)nc(Nc2ccccc2Cl)n1	inactive	
O=c1n(Cl)c(=O)n(Cl)c(=O)n1Cl	inactive	
O=C1C2CC=CCC2C(=O)N1SC(Cl)(Cl)Cl (stereo not given)	inactive	
CNC(=O)Oc1cccc2ccccc12	inactive	
